HMGR II inh = E. faecalis class II HMG-CoA reductase inhibition | purified E. faecalis HMGR, NADPH absorbance 340 nm kinetic | AID 1066 | actives 0.41% (n = 190,000) | inhibition, % at 10 µM;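 active means inhibition above a set limit, the median over all tested compounds plus 3 SD, cut at about 9.5% in these data; inconclusive means no clear call, values can overlap the other calls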;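 further: enzyme runs in reverse so mevalonate oxidation gives rising NADPH absorbance; 0% = complete reaction with DMSO and 100% = background rate lacking mevalonate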
PABP polyA inh = PABP-poly(A) binding inhibition | actives 1% (n = 290,000) | PABP-poly(A) RNA binding, fluorescence polarization | calls only at 35 µM | AID 2014;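 further: calls also rest on retests at 20 µM and on dose response follow-up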
PHOSPHO1 inh = inhibitors of human PHOSPHO1 phosphatase; Q8TCT1; actives 1.1% (n = 290,000); AID 1565; recombinant PHOSPHO1, absorbance phosphatase assay; inhibition, % at 13.3 µM; in the data active means inhibition above about 60%
Target sequence (Q8TCT1 whole entry, looked up): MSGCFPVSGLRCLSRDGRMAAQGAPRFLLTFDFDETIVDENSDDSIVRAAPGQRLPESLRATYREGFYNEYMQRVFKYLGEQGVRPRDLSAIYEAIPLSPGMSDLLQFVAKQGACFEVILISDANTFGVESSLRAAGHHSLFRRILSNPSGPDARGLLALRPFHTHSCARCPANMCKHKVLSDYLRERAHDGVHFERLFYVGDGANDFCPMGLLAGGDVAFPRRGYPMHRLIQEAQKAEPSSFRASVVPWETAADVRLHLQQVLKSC
eIF4H FP inh = inhibitors of RNA binding by human eIF4H; actives 0.94% (n = 290,000); Q15056; inhibition, % at 35 µM; eIF4H fluorescence polarization binding assay;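 further: calls also rest on retests at 20 µM and on dose response follow-up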
MLLE-PAM2 inh = blocks PAM2 peptide binding to the PABP1 MLLE domain | inhibition, % at 20 µM | GST-MLLE / FITC-PAM2 fluorescence polarization | actives 0.36% (n = 360,000) | AID 588489; in the data active means inhibition above about 35%, passing the limit was not always enough;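 further: plate controls were DMSO wells with GST-MLLE for no effect and wells lacking GST-MLLE protein for full effect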
The depositor's hits bear a star; i = inactive; u = inconclusive; x = no result shown; + = active, no number; ! = repeats disagree. This is a sample that favours compounds with a hit; in the whole collection about 2.4% have one here. Unless noted, how the calls were made is not given here.

SMILES | HMGR II inh | PABP polyA inh | PHOSPHO1 inh | eIF4H FP inh | MLLE-PAM2 inh
O=C(Nc1cccc(F)c1)N1CCc2nc(NCc3cccc(Oc4ccccc4)c3)ncc2C1 | x | x | x | x | -24
CCc1nnc(NC(=O)CCC(=O)N2CCN(S(=O)(=O)c3cc(Cl)ccc3OC)CC2)s1 | x | x | 70* | x | -8
N#Cc1c(-c2ccco2)cc(-c2ccccn2)nc1N | -1 | + | 11 | 70* | -26
CCOc1ccc(-c2csc(N)c2C(=O)OC)cc1 | -3 | i | 62* | 9 | 24
COc1ccc(NC2CCCN(C(=O)C3=NN(C)C(=O)CC3)C2)cc1OC (configuration not stated) | x | i | 32 | -9 | -8
Cc1ccc([N+](=O)[O-])cc1S(=O)(=O)Nc1ccc(O)c(Sc2ncn[nH]2)c1 | x | i | -57 | 2 | 41*
CCn1c(SCC(=O)c2[nH]c(C)c(C(C)=O)c2C)nnc1-c1ccncc1 | 0 | i | -27 | 11 | -20
COc1cc(/C=C/C(=O)c2c(O)cc(C)oc2=O)cc(OC)c1O | 3 | i | 80* | 44 | -18
Cc1sc2nc(COC(=O)c3ccc(N4CCCC(C)C4)c([N+](=O)[O-])c3)[nH]c(=O)c2c1C (configuration not stated) | 0 | i | 0 | -1 | -5
Cc1ccc(S(=O)(=O)N2CCN(c3ccccc3)CC2)cc1C(=O)NC1CCCCC1 | x | i | 20 | 0 | 0
Cc1cccc(NC(=O)CCN2CCCCC2)c1 | x | i | 19 | -3 | 5
CCc1cc(-c2n[nH]c(=S)n2-c2cccc(C)c2)cs1 | -1 | i | 92* | -4 | -2
CSCC[C@H](NC(=O)[C@@H]1Cc2ccccc2CN1)C(=O)Nc1ccc2c(c1)OCCO2 | x | i | 22 | -2 | 9
COc1ccc(/C=C/C(=O)NC(=S)NNC(=O)c2ccco2)cc1 | 9.8* | i | 5 | 3 | -11
CCOC(=O)c1sc(NC(=O)CSc2nnc(Cc3ccccc3)o2)c(C#N)c1C | -2 | i | 86* | -5 | 21
CC(=O)Nc1ccc(S(=O)(=O)N[C@@H](C)C(=O)OCC(=O)c2ccc(C)cc2)cc1 | x | x | x | x | -12
O=C(Nc1ccccc1C(=O)NCCCN1CCOCC1)c1cccc([N+](=O)[O-])c1 | x | i | 38 | -8 | -1
CCCCn1c(-c2csc(CC)c2)n[nH]c1=S | -2 | i | 14 | -7 | -14
CCn1c(SCC(=O)N2CCN(c3ccc(Cl)cc3)CC2)nc2ccccc2c1=O | -6 | i | 66* | 2 | -118
CC1=C(C(=O)Nc2ccc(CC(=O)NCc3ccccc3C)cc2)SCCO1 | x | i | 32 | -3 | 16
COc1ccccc1N1CCN(CC(=O)N(CC(C)C)c2c(N)n(CC(C)C)c(=O)[nH]c2=O)CC1 | -2 | i | 15 | -7 | 15
COc1ccc(CNC(=O)CCC(=O)Nc2ccc(Cl)cc2)cc1 | x | i | -16 | -4 | 14
Nn1c(SCC(=O)NC(=O)NCc2ccco2)nnc1-c1ccc(OC(F)F)cc1 | -4 | i | 93* | 98 | -116
Cc1ccc(S(=O)(=O)NCC(=O)OCC(=O)c2c(N)n(C)c(=O)n(C)c2=O)cc1 | 1 | i | -13 | -9 | 4
Cc1cc(O)ccc1N/C=C1\CCCC1=O | -2 | i | 7 | 81* | -20
SMILES | HMGR II inh | PABP polyA inh | PHOSPHO1 inh | eIF4H FP inh | MLLE-PAM2 inh
Cc1cccc(N(CC(N)=O)C2SC(=O)N(c3ccccc3)C2=O)c1 (configuration not stated) | 1 | i | 29 | 5 | 41*
Cc1cccn2c(=O)c(C=O)c(N3CCN(c4ccc(F)cc4)CC3)nc12 | 3 | + | 26 | 96* | 6
C=CCN(C(=O)c1ccc2snnc2c1)c1ccccc1 | x | i | 28 | 2 | -6
O=c1oc2ccccc2n1CCCCCn1c(=O)oc2ccccc21 | -4 | i | 7 | -1 | -7
COc1cc(C(=S)N2CCCCC2)ccc1OCC(=O)Nc1ccccc1Cl | 2 | i | 42 | -7 | 19
CN(C)S(=O)(=O)c1ccc(NC(=O)CN2C(=O)NC(Cc3ccccc3)C2=O)cc1 (configuration not stated) | x | x | x | x | -14
CCOC(=O)c1ccc(N=c2ssnc2Cl)cc1 | -2 | i | 77* | 1 | 19
CN(c1ccccc1)S(=O)(=O)c1ccc(C(=O)NCc2ccccn2)cc1 | 8 | i | 12 | 2 | 11
Cc1cc(O)c(/C=N/c2ccccn2)c(=O)o1 | 6 | i | 7 | 89 | 1
Cc1cccc(C(C)C)c1NC(=O)COC(=O)CCN1C(=O)C2CC=CCC2C1=O (configuration not stated) | x | i | 70* | 3 | 0
COc1ccccc1-n1cnnc1SCC(=O)c1cc(C)n(Cc2cccs2)c1C | -7 | i | 63* | 3 | 10
Cc1cc(C(=O)CSc2nc3ccccc3n2CCC#N)c(C)n1Cc1cccs1 | -1 | i | -59 | 64 | -16
COc1ccc(C(=O)NN2CCOCC2)cc1 | x | i | 38 | -9 | 12
COCCCN(C(=O)c1ccccc1F)c1nc(-c2ccc(OC)cc2)cs1 | x | i | 24 | -6 | -6
Cc1cc(C(=O)COC(=O)C(C)NC(N)=O)c(C)n1Cc1ccco1 (configuration not stated) | -1 | i | -20 | 26 | 4
COCc1cc(C)nc(SCC(=O)Oc2ccc(Cl)cc2)c1C#N | -2 | + | -1 | + | 8
OC(c1ccccc1)c1ncc(-c2cccc(F)c2)[nH]1 (configuration not stated) | x | x | x | x | -7
COc1ccc(CCNc2nc(-c3sc(C)nc3C)cs2)cc1OC | 1 | i | 80* | 11 | -1
COc1ccc(C(=O)/C=C/c2ccc(N3CCCCC3)c([N+](=O)[O-])c2)c(OC)c1 | -15 | i | -9 | -2 | 3
O=C(CCCCn1c(=O)[nH]c2ccccc2c1=O)NC1CCN(Cc2ccccc2)CC1 | -1 | i | 63* | -6 | 1
Cc1ccc(-c2nc(SCC(=O)N(C)c3c(N)n(Cc4ccccc4)c(=O)[nH]c3=O)n[nH]2)cc1 | x | + | 19 | 106* | -10
O=C(CSc1ccc(-c2ccco2)nn1)N1CCCCC1 | 0 | + | 9 | 95 | 28
N#C/C(=C\c1cccc(NC(=O)c2ccccc2Cl)c1)C(=O)NCCc1ccccc1 | 0 | i | 26 | -7 | 0
O=C(NCc1n[nH]c(=S)n1-c1cccc(Cl)c1)c1cccs1 | -4 | i | -16 | -8 | 6
CC(CCc1ccccc1)NC(=O)/C=C/c1ccccc1 (configuration not stated) | -4 | i | 64* | -2 | -8
C[n+]1ccccc1/C=C/c1ccc2ncccc2c1 | x | + | -127 | 10 | -101
CSCC(=O)Nc1cc(C)on1 | x | i | 27 | 6 | 1
O=Cc1c(NCCN2CCCC2)c2ccccc2[nH]c1=O | x | i | 30 | -2 | -4
Cc1cccc(C2Nc3ccccc3C(=O)N2c2ccc(F)cc2)n1 (configuration not stated) | 9.8* | i | -14 | -2 | 8
Cc1nnc(SCC(=O)Nc2ccc(N3CCOCC3)cc2)n1-c1ccccc1 | -7 | i | 64* | 7 | -3
